High-throughput results as filed in PubChem.
KCNQ2 block – rat KCNQ2 potassium channel inhibitors, primary screen, cell-based, CHO-K1, FluxOR thallium flux, B-score; 310,000 compounds, 1.1% hits; B-score at 10 µM; AID 2156, 2009; Potassium voltage-gated channel subfamily KQT member 2 (Rattus norvegicus), O88943; 20 min; hits give low values;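 active means fluorescence ratio B-score at most minus 3 library SDs, with starting brightness B-score within 2 library SDs, cut at about -5.5 in these data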
KCNQ2 pot – potentiators of rat KCNQ2 potassium channel; Potassium voltage-gated channel subfamily KQT member 2 (Rattus norvegicus), O88943; CHO-K1 KCNQ2, FluxOR thallium flux fluorescence; hits give high values; B-score at 10 µM; 310,000 compounds, 0.54% hits;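 active means fluorescence ratio B-score at least 3 SD of library B-scores, with initial fluorescence B-score within 3 of them, cut at about 5.3 in these data; same plate scores as AID 2156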;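 further: B-score of peak minus minimum over baseline fluorescence ratio after K+ and Tl+ stimulus; positive B-score means potentiation of KCNQ2 with more thallium influx and brighter signal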
Kir21 conf inh – mouse Kir2.1 channel blockers, retest, confirmation, cell-based, FluxOR thallium flux, duplicate; shares compounds with KCNQ2 pot; Kir2.1-expressing cells, FluxOR thallium flux fluorescence; hits give low values; Tl flux remaining, % of negative control (hits give low values), % at 10 µM; 2,300 compounds, 41% hits;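 active means Primary-screen hit whose thallium flux fell at least 3 control SD below untreated wells in both duplicates, with normal baseline fluorescence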
HEK293 Tl flux – parental HEK293 activity in Kir2.1 inhibitor counter-screen. shares compounds with KCNQ2 pot. parental HEK293 cells, FluxOR thallium flux fluorescence; 0% = unstimulated blank wells. FluxOR signal as % of negative control (100 = no effect), % at 10 µM. 2,300 compounds, 19% hits. AID 2105;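 active means dye signal at least 3 control SD above or below untreated wells in both duplicates, raw fluorescence within 3, either direction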;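 further: percent is based on the flux ratio of peak minus minimum fluorescence over baseline F0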
CHO-K1 Tl ctr – nonspecific thallium flux increase in parental CHO-K1, confirmation, counter-screen for KCNQ2 potentiator project, cell-based, FluxOR thallium flux, duplicate; shares compounds with KCNQ2 pot; parental CHO-K1 cells, FluxOR thallium flux fluorescence; zero = vehicle mean+3SD, 100% = vehicle-minus-blank window; activity increase over 3SD of controls, % at 10 µM; 1,200 compounds, 43% hits; AID 2282, 2010;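 active means signal rise of at least 3 SD above the untreated control mean, in both duplicate wells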;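 further: counter screen of KCNQ2 potentiator hits so any rise reflects channel-independent effects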
KCNQ1 pot spec – human KCNQ1 channel potentiation off-target, confirmation, selectivity assay for KCNQ2 potentiator project, cell-based, CHO, FluxOR thallium flux | CHO KCNQ1 stable, FluxOR thallium flux fluorescence; beyond 3SD, as % of vehicle-control signal | activation over 3SD threshold, % at 10 µM | AID 2283, 2010 | 1,200 compounds, 28% hits | shares compounds with KCNQ2 pot;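 active means fluorescence ratio rise of at least 3 SD of vehicle wells above their mean, in both replicate wells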
KCNQ2 pot confirm – rat KCNQ2 channel potentiators, confirmation, cell-based, CHO, FluxOR thallium flux, duplicate | AID 2287, 2010 | CHO-KCNQ2 cells, FluxOR thallium flux fluorescence | shares compounds with KCNQ2 pot | 1,200 compounds, 68% hits | potentiation, less the hit threshold, % at 10 µM;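 active means fluorescence ratio rising 3 SD or more over the vehicle control mean in both replicates, plus primary screen hit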;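 further: peak minus minimum thallium fluorescence divided by baseline after K/Tl stimulus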
Kir2-1 sel – mouse Kir2.1 channel activation off-target, confirmation, selectivity assay for KCNQ2 potentiator project, cell-based, HEK293, FluxOR thallium flux | shares compounds with KCNQ2 pot | HEK293 Kir2.1, FluxOR thallium flux fluorescence | activity over 3SD threshold, % at 10 µM | 1,200 compounds, 2% hits | AID 2345, 2010;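 active means fluorescence ratio rise of at least 3 SD above the vehicle-control mean, seen in both replicates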
KCNQ2 W236L MoA – potentiators of retigabine-insensitive KCNQ2 W236L, mechanism study for KCNQ2 potentiator project, cell-based, rat KCNQ2 W236L, CHO, automated patch clamp; shares compounds with KCNQ2 pot; automated patch clamp current; current increase over 3SD of negative controls (%), hits give high values, % at 25 µM; 940 compounds, 10% hits;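 active means current increase at least 3 SD of the untreated controls above them in both duplicate recordings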
Target sequence (O88943 whole entry W236L, looked up): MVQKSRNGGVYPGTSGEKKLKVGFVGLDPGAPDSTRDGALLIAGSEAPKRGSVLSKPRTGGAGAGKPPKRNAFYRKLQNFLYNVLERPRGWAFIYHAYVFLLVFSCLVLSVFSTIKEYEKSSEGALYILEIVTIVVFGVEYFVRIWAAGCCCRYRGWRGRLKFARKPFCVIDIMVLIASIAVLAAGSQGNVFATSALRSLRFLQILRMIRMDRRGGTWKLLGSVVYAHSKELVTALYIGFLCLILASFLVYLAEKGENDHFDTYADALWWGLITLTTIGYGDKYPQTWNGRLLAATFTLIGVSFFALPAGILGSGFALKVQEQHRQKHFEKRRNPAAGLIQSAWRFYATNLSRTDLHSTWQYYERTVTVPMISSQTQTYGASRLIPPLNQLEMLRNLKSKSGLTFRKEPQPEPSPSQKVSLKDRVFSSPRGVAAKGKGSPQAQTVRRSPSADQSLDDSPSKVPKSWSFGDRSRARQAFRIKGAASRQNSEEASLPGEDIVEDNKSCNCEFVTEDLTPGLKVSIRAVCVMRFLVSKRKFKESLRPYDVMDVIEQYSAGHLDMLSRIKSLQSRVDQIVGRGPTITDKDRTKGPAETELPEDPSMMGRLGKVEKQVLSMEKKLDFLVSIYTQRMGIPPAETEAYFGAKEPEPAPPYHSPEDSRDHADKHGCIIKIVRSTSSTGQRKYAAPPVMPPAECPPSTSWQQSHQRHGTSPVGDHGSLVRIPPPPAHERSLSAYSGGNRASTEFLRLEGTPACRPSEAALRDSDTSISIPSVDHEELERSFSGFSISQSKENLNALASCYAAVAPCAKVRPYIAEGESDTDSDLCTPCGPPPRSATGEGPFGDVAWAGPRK
Hits are given with their value; i = inactive; nt = not tested or not shown. Sampled rows, rich in hits. Any-hit rate of the full collection: about 1.6%.

SMILES | KCNQ2 block | KCNQ2 pot | Kir21 conf inh | HEK293 Tl flux | others
O=C(c1ccc(Br)cc1)N1CCN(Cc2ccccc2)CC1 | i | nt | nt | nt
COc1cc(C(C2=C(O)CC(C)(C)CC2=O)C2C(=O)CC(C)(C)CC2=O)cc(OC)c1OC (stereo not given) | i | nt | nt | nt
COc1ccccc1-c1nc2cc(Cl)ccc2c(=O)n1O | i | nt | nt | nt
Cc1ccccc1OCC(=O)NC(=S)Nc1ccccc1N1CCN(S(C)(=O)=O)CC1 | i | nt | nt | nt
O=C(CCNc1ccc(F)cc1)c1cccc([N+](=O)[O-])c1 | i | nt | nt | nt
Cc1nnc(NC(=O)c2nc(S(=O)(=O)Cc3ccccc3)ncc2Cl)s1 | i | 14.4 | i | i | CHO-K1 Tl ctr=3.1;KCNQ1 pot spec=46.0;KCNQ2 pot confirm=57.9;Kir2-1 sel=i;KCNQ2 W236L MoA=23.2%
CN(C)C(CNc1ccc(C(F)(F)F)cc1[N+](=O)[O-])c1ccccc1 (stereo not given) | i | nt | nt | nt
CC(C)(C)c1ccc(-n2ncc3c2CCCC3NC(=O)CCN2CCCC2=O)cc1 (stereo not given) | i | i | nt | nt
Cc1ccc(C)c(CN2CCC(CNC(=O)Nc3ccc(C)c(C)c3)CC2)c1 | i | 7.57 | i | i | CHO-K1 Tl ctr=60.1;KCNQ1 pot spec=i;KCNQ2 pot confirm=10.0;Kir2-1 sel=i;KCNQ2 W236L MoA=i
Cc1noc(C)c1COC(=O)CCN1c2ccccc2Sc2ccccc21 | i | nt | 70% | i
COc1ccc(CN2CCCN(S(=O)(=O)c3ccc(Br)cc3)CC2)cc1 | i | nt | 55.5% | i
CCOC(=O)CSc1nc(Cc2ccccc2)nc2ccccc12 | i | nt | 70% | i
COc1ccc(S(=O)(=O)NC(C)C(=O)N2CCCC2)cc1C (stereo not given) | i | nt | nt | nt
N#CCc1nc(C(c2ccccc2)c2ccccc2)no1 | i | nt | nt | nt
CC(=O)Nc1ccc(/C=N/N2C(=O)NC(C)(c3ccc(OC(F)F)cc3)C2=O)cc1 (stereo not given) | i | 18 | i | i | CHO-K1 Tl ctr=i;KCNQ1 pot spec=11;KCNQ2 pot confirm=24;Kir2-1 sel=i;KCNQ2 W236L MoA=i
CCC(NC(=S)NC1CCCCC1)c1ccccc1 (stereo not given) | i | 12 | nt | nt | CHO-K1 Tl ctr=i;KCNQ1 pot spec=i;KCNQ2 pot confirm=28;Kir2-1 sel=i;KCNQ2 W236L MoA=i
C=C(C)CNC(=S)N/N=C/c1c(F)cccc1F | i | nt | nt | nt
CCN1CCN(C(c2cccs2)C(C)NC(=S)NC2CCCCC2)CC1 (stereo not given) | i | nt | nt | nt
O=C(/C=C/c1ccccc1Cl)c1ccc(O)cc1 | i | nt | nt | nt
O=C(/C=C/c1ccc(F)cc1)N1CCN(c2ccccn2)CC1 | i | i | nt | nt
Cc1ccc(-c2cc(C(=O)Nc3cc(C)on3)c3ccccc3n2)cc1 | i | nt | nt | nt
O=C(Nc1nc2c(F)cccc2s1)c1ccco1 | i | i | nt | nt
Cc1ccc(C(=O)N(C)CC(=O)Nc2ccc(N3CCOCC3)cc2)s1 | i | nt | nt | nt
COc1cccc(NC(=O)c2csc3c2CCCC3)c1 | i | 8.04 | i | i | CHO-K1 Tl ctr=i;KCNQ1 pot spec=i;KCNQ2 pot confirm=1.2;Kir2-1 sel=i;KCNQ2 W236L MoA=i
Cc1c(O)ccc(C(=O)CN2CCN(c3ccc(F)cc3)CC2)c1O | i | i | nt | nt
SMILES | KCNQ2 block | KCNQ2 pot | Kir21 conf inh | HEK293 Tl flux | others
CC1CCC(C(C)C)C(OC(=O)COC(=O)c2ccc(=O)[nH]c2)C1 (stereo not given) | i | i | nt | nt
COc1ccc(Cl)cc1C(=O)N(Cc1nc(-c2cccc(C)c2)no1)C(C)C | i | nt | nt | nt
O=C(NC1CCN(Cc2ccccc2)CC1)c1ccccc1OCc1ccccc1Cl | i | nt | 73% | i
Cc1cccc(C)c1NC(=S)NC(=O)c1ccc(Br)o1 | i | 14 | i | i | CHO-K1 Tl ctr=0.9;KCNQ1 pot spec=i;KCNQ2 pot confirm=60;Kir2-1 sel=i;KCNQ2 W236L MoA=i
O=C1c2ccccc2C(O)(c2ccccc2)N1C1CC1 (stereo not given) | i | i | nt | nt
CCC(C)c1ccccc1OCCCCN1CCCC1 (stereo not given) | i | i | nt | nt
CC(NC(=O)NC12CC3CC(CC(C3)C1)C2)c1ccc2c(c1)OCO2 (stereo not given) | i | 15 | i | i | CHO-K1 Tl ctr=28;KCNQ1 pot spec=i;KCNQ2 pot confirm=56;Kir2-1 sel=i;KCNQ2 W236L MoA=i
S=C(NCc1ccccc1)NC1CCCc2ccccc21 (stereo not given) | i | nt | i | i
CCOC(=O)c1csc(N/N=C2\CCc3ccccc32)n1 | i | i | nt | nt
COc1ccc(/C=C2\CCCC3C2=NN(C(=O)CSc2ncn[nH]2)C3c2ccc(OC)cc2)cc1 (stereo not given) | i | nt | nt | nt
CS(=O)(=O)c1ccc(NC(=O)CCCc2nc3ccccc3c(=O)[nH]2)cc1 | i | nt | nt | nt
CCc1nc(CNC(=O)C2CCC(=O)N(Cc3ccccc3F)C2)no1 (stereo not given) | i | nt | nt | nt
Cc1cc(C)c2nc(NNC(=O)c3ccc(S(=O)(=O)N4CCCC(C)C4)cc3)sc2c1 (stereo not given) | i | i | nt | nt
Cc1nc(-c2ccccn2)nc(N(C)c2ccccc2)c1Cl | i | i | nt | nt
O=[N+]([O-])c1ccccc1Oc1ccc(Cl)c2cccnc12 | i | i | nt | nt
CSc1ccc(CNCC(O)c2ccccc2)cc1 (stereo not given) | i | nt | 59.0% | i
Cc1ccccc1NC(=O)c1cccc2c1C(=O)N(C1CCCCC1)C2 | i | nt | nt | nt
NC(=O)c1sc2nc(N3CCCCC3)c3c(c2c1N)CCCC3 | i | 6.65 | i | i | CHO-K1 Tl ctr=10.5;KCNQ1 pot spec=i;KCNQ2 pot confirm=i;Kir2-1 sel=i;KCNQ2 W236L MoA=i
Nc1nc(C2CCCN2S(=O)(=O)c2ccc(Cl)cc2)cs1 (stereo not given) | i | i | 62% | i
CCOC(=O)c1c(CSC(=N)N)n(C)c2cc(Br)c(OC(C)=O)cc12 | i | nt | nt | nt
CCCN(c1nc(C)cc(OC)n1)S(=O)(=O)c1ccccc1 | i | nt | 50% | i
COc1ccc2oc(C(=O)OCC(=O)c3ccc4c(c3)OCCO4)c(C)c2c1 | i | nt | nt | nt
CC1CCCCN1S(=O)(=O)c1ccc(C(=O)N2CCOCC2)cc1 (stereo not given) | i | i | nt | nt
